In all, about 39,000 compounds went through this assay and about 3,300 (8.5%) were called active. The full list was thinned out, with actives kept by preference.

The test system of the assay is HepG2. The experiment in a line: cytotoxicity call (relative viability < 0.9). To be noted: 10 µM.
Take `Cn1ccnc1CN1CC[C@]2(COCCN(S(C)(=O)=O)C2)C1`: the cytotoxicity call was “inactive”.
On to `Cc1noc(C)c1S(=O)(=O)Nc1ccc2c(c1)C(=O)N([C@H](C)CO)C[C@H](C)[C@@H](CN(C)CC1CCCCC1)OCCCC[C@H](C)O2`, for which the cytotoxicity call is “inactive”.
Under `C[C@@H]1CN([C@H](C)CO)C(=O)c2cc(NS(=O)(=O)c3cccs3)ccc2O[C@H]1CN(C)S(=O)(=O)c1ccc(F)cc1` stands “inactive”; under `Cc1ccc(N2CCC[C@]3(CCNC3=O)C2)nn1`, “inactive”.
`C[C@@H]1CN([C@@H](C)CO)C(=O)c2cc(NS(=O)(=O)c3ccc(Cl)cc3)ccc2O[C@@H](C)CCCCO[C@H]1CN(C)C(=O)c1ccccc1`: the cytotoxicity call was “inactive”.
In the case of `C[C@@H]1CN([C@H](C)CO)C(=O)c2cc(NC(=O)Cc3ccccc3)ccc2O[C@@H](C)CCCCO[C@H]1CN(C)S(=O)(=O)c1ccc(Cl)cc1` it was “inactive”; in that of `COc1nc(N)nc2c1ncn2[C@@H]1O[C@H](CO[P@@](=O)(N[C@@H](C)C(=O)OCC(C)(C)C)Oc2cccc3ccccc23)[C@@H](O)[C@@]1(C)O`, “active”; in that of `Cc1ccccc1OCC(O)CO` (stereo not drawn), “active”.
Take `Cc1ccc(S(=O)(=O)Nc2ccc3c(c2)CC(=O)N([C@H](C)CO)C[C@H](C)[C@@H](CN(C)Cc2ccc(-c4ccccc4)cc2)O3)cc1`: the cytotoxicity call is “active”.
Consider `COC(=O)[C@H]1C[C@@]2(C(=O)O)C[C@](C(=O)O)(C[C@@H](C(=O)OC)C2=O)C1=O`, for which the cytotoxicity call is “inactive”.
On to `C[C@@H]1CCCCO[C@H](CN(C)S(=O)(=O)c2cn(C)cn2)[C@@H](C)CN([C@H](C)CO)C(=O)c2cc(NC(=O)c3ccncc3)ccc2O1`, for which the cytotoxicity call is “inactive”.
`O=C(O)C=Cc1ccc(Cn2ccnc2)cc1`: the cytotoxicity call was “active”.
In the case of `C[C@@H]1CN([C@H](C)CO)S(=O)(=O)c2ccc(C#Cc3ccccc3)cc2O[C@H]1CN(C)C(=O)CN(C)C` it was “active”; in that of `C[C@@H]1CN([C@@H](C)CO)C(=O)c2cc(NS(=O)(=O)c3ccc(Cl)cc3)ccc2O[C@@H]1CN(C)Cc1ccc(Oc2ccccc2)cc1`, “active”.
Under `C[C@@H]1CN([C@@H](C)CO)C(=O)Cc2cc(NC(=O)Nc3ccc(C(F)(F)F)cc3)ccc2O[C@@H]1CN(C)C(=O)Nc1ccc(C(F)(F)F)cc1` stands “active”; under `Cc1noc(C)c1NC(=O)Nc1ccc2c(c1)C(=O)N([C@@H](C)CO)C[C@@H](C)[C@@H](CN(C)Cc1ccc(C(F)(F)F)cc1)O2`, “inactive”; under `C[C@H]1CN([C@@H](C)CO)C(=O)c2c(c3ccccc3n2C)-c2ccccc2CO[C@@H]1CN(C)Cc1ccc(-c2ccccc2)cc1`, “inactive”.
Under `COc1ccc(S(=O)(=O)N(C)C[C@H]2OCCCC[C@H](C)Oc3ccc(NC(=O)Nc4c(C)noc4C)cc3C(=O)N([C@H](C)CO)C[C@@H]2C)cc1` stands “inactive”.
Take `C[C@H](CO)N1C[C@H](C)[C@@H](CN(C)CC2CCCCC2)Oc2c(NC(=O)Nc3ccccc3)cccc2C1=O`: the cytotoxicity call was “inactive”.
In the case of `C[C@H](CO)N1C[C@H](C)[C@H](CN(C)Cc2ccccc2)OCCCC[C@H](C)Oc2ccc(NS(=O)(=O)c3ccc(F)cc3)cc2C1=O`, the cytotoxicity call is “inactive”.
In the case of `C[C@@H]1CN([C@H](C)CO)C(=O)Cc2cc(NC(=O)Cc3ccccc3)ccc2O[C@@H]1CN(C)Cc1ccc(Cl)c(Cl)c1` it was “active”.
As to `CN1CCN(C(=O)C[C@H]2CC[C@@H]3[C@H](COC[C@H](O)CN3S(=O)(=O)c3cccc(F)c3)O2)CC1`, the cytotoxicity call is “inactive”.
In the case of `COc1ccc(NC(=O)Nc2ccc3c(c2)C(=O)N([C@@H](C)CO)C[C@@H](C)[C@@H](CN(C)C(=O)Nc2ccc(OC)cc2)OCCCC[C@H](C)O3)cc1` it was “inactive”; in that of `C[C@@H]1CN([C@H](C)CO)C(=O)c2cccc(NC(=O)Nc3ccc(C(F)(F)F)cc3)c2O[C@H]1CN(C)Cc1ccc(Cl)c(Cl)c1`, “inactive”; in that of `CN1CCN2c3ccccc3Cc3ccccc3C2C1.Cl` (stereo not drawn), “inactive”.
`C[C@@H]1CN([C@H](C)CO)S(=O)(=O)c2ccc(C#Cc3ccncc3)cc2O[C@H]1CN(C)S(=O)(=O)c1ccccc1`: the cytotoxicity call was “active”.
In the case of `C[C@H]1CN([C@@H](C)CO)C(=O)c2cc(C#CCN(C)C)cnc2O[C@@H]1CN(C)C(=O)CCN1CCCCC1` it was “inactive”; in that of `C[C@@H]1CN([C@@H](C)CO)C(=O)c2cc(NC(=O)Cc3cn(C)c4ccccc34)ccc2O[C@@H]1CN(C)Cc1ccc(Oc2ccccc2)cc1`, “inactive”.
As to `CC(=O)NCCCC[C@@H]1NC(=O)[C@@H]2C[C@H](C(=O)NCCCCCNC(=O)CS)[C@H](c3cccc(OCCO)c3)N2C1=O`, the cytotoxicity call is “inactive”.
Under `Cl.N=C(NN=Cc1ccc(Cl)cc1)NN=Cc1ccc(Cl)cc1` stands “inactive”; under `C[C@H]1CN([C@@H](C)CO)C(=O)Cc2cc(NC(=O)Nc3cccc4ccccc34)ccc2O[C@H]1CN(C)Cc1ccc2c(c1)OCO2`, “inactive”; under `COc1ccc(-c2cnc3c(c2)C(=O)N([C@H](C)CO)C[C@H](C)[C@H](CN(C)S(=O)(=O)c2ccc(C#N)cc2)O3)cc1`, “inactive”.
Regarding `CN(C)CCN(Cc1ccc(Cl)cc1)c1ccccn1.Cl`, the cytotoxicity call is “inactive”.
Take `C[C@H]1CCCCO[C@@H](CN(C)Cc2ccc(C(F)(F)F)cc2)[C@@H](C)CN([C@@H](C)CO)C(=O)c2cc(NC(=O)Nc3ccc(F)cc3)ccc2O1`: the cytotoxicity call was “active”.
As for `Oc1ccccc1CNc1ccc(C2CCCCC2)cc1`, the cytotoxicity call was “inactive”.
For the molecule `C=C1CC2C3C=C(C)C4=CC(=O)CCC4(C)C3CCC2(C)C1(OC(C)=O)C(C)=O` (stereo not drawn), the cytotoxicity call was “inactive”.
Take `C[C@@H]1CCCCO[C@H](CN(C)Cc2ccc3c(c2)OCO3)[C@H](C)CN([C@H](C)CO)C(=O)c2cc(NS(=O)(=O)c3ccc(Cl)cc3)ccc2O1`: the cytotoxicity call is “inactive”.
In the case of `C[C@@H]1CN([C@@H](C)CO)C(=O)c2cc(NC(=O)Nc3ccc(C(F)(F)F)cc3)ccc2O[C@@H](C)CCCCO[C@H]1CN(C)Cc1ccc(C(F)(F)F)cc1` it was “active”; in that of `C[C@H](CO)N1C[C@H](C)[C@@H](CN(C)Cc2ccc3c(c2)OCO3)OCCCC[C@H](C)Oc2ccc(NC(=O)CCC(F)(F)F)cc2C1=O`, “inactive”.
In the case of `Fc1ccccc1-c1nc2ccn(Cc3ccc(-c4ccc(C(F)(F)F)cc4C(F)(F)F)nn3)cc-2n1` it was “active”; in that of `C[C@H](NC(=O)C[C@@H]1C[C@@H]2c3cc(NC(=O)Nc4ccc(C(F)(F)F)cc4)ccc3O[C@@H]2[C@H](CO)O1)c1ccccc1`, “inactive”; in that of `O=C(C[C@H]1C=C[C@@H](NS(=O)(=O)c2ccccc2)[C@H](CO)O1)NCc1ccncn1`, “inactive”.
Turning to `CN(C)CCCN1C(=O)[C@@]2(Cc3ccccc31)c1ccccc1C(=O)N(Cc1ccccc1)[C@H]2c1ccc(CO)cc1`, the cytotoxicity call was “inactive”.
On to `C[C@H]1CN([C@@H](C)CO)C(=O)Cc2cc(NS(C)(=O)=O)ccc2O[C@H]1CN(C)Cc1ccc(C(=O)O)cc1`, for which the cytotoxicity call was “inactive”.
For `C[C@@H]1CCCCO[C@H](CN(C)C(=O)NC2CCCCC2)[C@@H](C)CN([C@H](C)CO)C(=O)c2cc(NC(=O)Nc3ccccc3)ccc2O1`, the cytotoxicity call was “inactive”.
As for `CC(C)NC(=O)N1C[C@H]2[C@H](C(=O)N(C)Cc3ccccn3)CCS(=O)(=O)[C@H]2C1`, the cytotoxicity call was “inactive”.
In the case of `C[C@@H]1CCCCO[C@@H](CN(C)S(=O)(=O)c2cn(C)cn2)[C@H](C)CN([C@@H](C)CO)C(=O)c2cc(N(C)C)ccc2O1` it was “inactive”.
On to `Nc1cc(=O)[nH]c(=O)n1Cc1ccccc1`, for which the cytotoxicity call is “inactive”.
Under `Cc1ccc(S(=O)(=O)N(C)C[C@H]2Oc3ccc(NC(=O)C4CC4)cc3CC(=O)N([C@@H](C)CO)C[C@@H]2C)cc1` stands “inactive”; under `C[C@H]1CN([C@@H](C)CO)C(=O)c2cccc(NC(=O)C3CC3)c2O[C@H]1CN(C)S(=O)(=O)c1cn(C)cn1`, “inactive”.
Under `O=C(N/N=C/[C@H](O)[C@@H](O)[C@@H](O)[C@H](O)CO)c1ccccn1` stands “inactive”.
Under `COCCNC(=O)C[C@@H]1C[C@@H]2c3cc(NS(C)(=O)=O)ccc3O[C@@H]2[C@@H](CO)O1` stands “inactive”.
With `C[C@@H]1CCCCO[C@@H](CN(C)C(=O)NC2CCCCC2)[C@H](C)CN([C@@H](C)CO)C(=O)c2cc(NC(=O)NC3CCCCC3)ccc2O1`, the cytotoxicity call was “inactive”.
In the case of `Cc1cc(O)c(C=O)c2c1C(=O)Oc1c(COC(=O)C=CC(=O)O)c(O)c(C(=O)O)c(C)c1O2` it was “inactive”; in that of `C[C@@H]1CN([C@H](C)CO)C(=O)Cc2cc(NC(=O)Nc3ccc(C(F)(F)F)cc3)ccc2O[C@H]1CN(C)Cc1ccc2c(c1)OCO2`, “inactive”.
In the case of `O=C(CO)c1ccccc1` it was “inactive”.
In the case of `Cc1ccc(S(=O)(=O)N(C)C[C@@H]2Oc3ccc(NC(=O)Cn4cnnn4)cc3C(=O)N([C@@H](C)CO)C[C@@H]2C)cc1` it was “inactive”; in that of `C[C@H]1CN([C@@H](C)CO)C(=O)Cc2cc(NC(=O)CCCN(C)C)ccc2O[C@@H]1CN(C)C(=O)NC1CCCCC1`, “inactive”.
Regarding `C[C@H]1CN([C@@H](C)CO)C(=O)c2c(c3ccccc3n2C)-c2ccccc2CO[C@@H]1CN(C)Cc1ccccc1C(F)(F)F`, the cytotoxicity call is “inactive”.
Regarding `CN1CCN(C(=O)C[C@H]2C[C@H]3c4cc(NS(=O)(=O)c5ccc(F)cc5)ccc4O[C@H]3[C@@H](CO)O2)CC1`, the cytotoxicity call is “inactive”.
Take `COc1ccccc1-c1cnc2c(c1)C(=O)N([C@@H](C)CO)C[C@@H](C)[C@@H](CN(C)C(=O)c1ccncc1)O2`: the cytotoxicity call was “inactive”.
In the case of `CN(C)c1nc(SCC(N)=O)nc(N(C)C)n1` it was “inactive”.
In the case of `C[C@@H]1CCCCO[C@@H](CN(C)S(=O)(=O)c2ccc(F)cc2)[C@H](C)CN([C@@H](C)CO)C(=O)c2cc(NC(=O)NC3CCCCC3)ccc2O1` it was “inactive”; in that of `C[C@H]1CN([C@@H](C)CO)C(=O)CCCn2nncc2CO[C@@H]1CN(C)C(=O)Nc1cccc2ccccc12`, “inactive”; in that of `COCCOC(=O)N1C(=O)[C@@]2(c3ccccc31)[C@H](C(=O)N1CCCCCCC1)[C@H]1C(=O)O[C@H](c3ccccc3)[C@H](c3ccccc3)N1[C@@H]2c1ccc(OCCO)cc1`, “inactive”.
On to `C[C@H]1CN([C@@H](C)CO)C(=O)Cc2cc(NC(=O)Nc3ccc(F)cc3)ccc2O[C@H]1CN(C)C(=O)Nc1ccc(C(F)(F)F)cc1`, for which the cytotoxicity call was “inactive”.
Under `C[C@@H]1CCCCO[C@@H](CN(C)Cc2ccc3c(c2)OCO3)[C@@H](C)CN([C@@H](C)CO)C(=O)c2cc(NC(=O)c3ccccc3)ccc2O1` stands “inactive”; under `C[C@H]1CN([C@@H](C)CO)C(=O)c2cc(NC(=O)Nc3ccc(F)cc3)ccc2O[C@H]1CN(C)Cc1ccc(C(F)(F)F)cc1`, “inactive”.

For the origin of these results see the antibiotic and cytotoxicity screens of Wong et al. (2023).
